Only some compounds are listed: those with a hit (about 1.6% of all), similar ones and a draw of the others.
Coupling enz – coupling enzyme interference in Giardia aldolase counter-screen | coupling enzyme system counterscreen, AmpLite Red fluorescence | activity change, negative = inhibition, % at 58.2 µM, hits read low | 0.67% of 290,000 active | AID 2472; in the data active means activity change below about -30%; further: on the % scale 0 is the no-effect control and ±100 the full control effect
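Final compound at 57.5 uM, incubated 10 min at RT with coupling enzyme reagent (glyceraldehyde-3-phosphate), then 20 min with substrate and AmpLite Red detection. Fluorescence read at 525/598 nm; tests interference with the coupling assay, not aldolase inhibition.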
RXFP1 antag – blocks the human relaxin receptor RXFP1; Q9HBX9; HEK293-RXFP1, relaxin-stimulated cAMP HTRF, 30 min; active compounds read low; activity change, negative = inhibition, % at 57.5 µM; 0.59% of 350,000 active;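 active means activity change of -60% or lower, but not beyond a set lower limit; inconclusive means change between -60% and -40%, or beyond the set limit; inactive means change above -40%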; further: on the % scale 0 is the no-effect control and ±100 the full control effect
Target sequence (Q9HBX9 whole entry, looked up): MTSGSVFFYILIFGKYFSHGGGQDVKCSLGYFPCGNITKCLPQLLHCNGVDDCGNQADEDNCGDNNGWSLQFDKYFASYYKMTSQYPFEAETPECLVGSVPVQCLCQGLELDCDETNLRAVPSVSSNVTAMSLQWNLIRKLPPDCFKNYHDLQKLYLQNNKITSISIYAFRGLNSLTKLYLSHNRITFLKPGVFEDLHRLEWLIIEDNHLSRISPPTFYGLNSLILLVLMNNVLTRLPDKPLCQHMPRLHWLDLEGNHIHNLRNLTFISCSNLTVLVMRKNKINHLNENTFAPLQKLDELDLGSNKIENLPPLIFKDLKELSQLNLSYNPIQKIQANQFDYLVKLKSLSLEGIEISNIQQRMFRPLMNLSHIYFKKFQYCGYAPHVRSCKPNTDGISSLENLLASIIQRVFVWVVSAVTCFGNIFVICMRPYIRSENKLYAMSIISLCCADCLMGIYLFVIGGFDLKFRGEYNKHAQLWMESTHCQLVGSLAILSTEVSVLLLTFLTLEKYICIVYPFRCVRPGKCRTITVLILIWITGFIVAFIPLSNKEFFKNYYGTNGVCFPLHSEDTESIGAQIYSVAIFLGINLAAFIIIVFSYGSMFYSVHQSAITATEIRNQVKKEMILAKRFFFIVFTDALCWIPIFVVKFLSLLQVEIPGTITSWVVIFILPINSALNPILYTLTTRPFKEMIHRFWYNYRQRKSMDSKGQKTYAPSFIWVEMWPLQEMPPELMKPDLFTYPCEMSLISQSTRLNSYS
gsp antagonist – antagonizes gsp, the McCune-Albright syndrome mutation | AID 624288 | Potency, µM (top dose mostly 76.9 µM), for inactives: top-dose activity change, negative = inhibition, usual class: inhibitors | gsp-mutant cells, cAMP HTRF, 30 min | 0.4% of 340,000 active; calls by dose curve; cell line not stated here;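 further: intracellular cAMP measured with PDE inhibitor Ro 20-1724 present during compound exposure; potency means the concentration at half of the fitted maximal effect; on the % scale 0 is the no-effect control and ±100 the full control effect; nearly all actives have a fitted effect of over 65% in size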
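HTRF cAMP measurement after 30 min RT detection following 30 min, 37C compound treatment alongside […] (added as 300 uM solution) in G418-selected cells seeded at 2000/well and grown 16–24 h.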
RXFP1 agonist – activates the human relaxin receptor RXFP1. Q9HBX9. HEK293T-RXFP1 cAMP TR-FRET, 30 min; response scale: percent of porcine relaxin response, buffer zero. Potency, µM (highest dose often 57.5 µM), for inactives: at the top dose activation, most hits filed as activators. 0.3% of 370,000 active. AID 2676; active means well fitted activation curve with a large enough effect; inconclusive means small, poorly fitted or top-dose-only effect; further: potency means the concentration at half of the fitted maximal effect; on the % scale 0 is the no-effect control and ±100 the full control effect; nearly all actives have a fitted effect of over 60% in size
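HEK293T cells stably expressing RXFP1 were pretreated with the PDE4 inhibitor Ro 20174, exposed to compounds for 30 min at 37C, lysed, and cAMP was read by TR-FRET. Data normalized to buffer (basal) and 29 nM porcine relaxin (100%).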
Giardia kill – kills Giardia lamblia; Giardia lamblia trophozoite viability; activity change, % at 7.66 µM, hits read low; 0.15% of 340,000 active; AID 540267; in the data active means activity change below about -80%; inconclusive means between about -30% and that limit;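 further: parasites exposed to compound for two days anaerobically before the ATP read; on the % scale 0 is the no-effect control and ±100 the full control effect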
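ATP-content bioluminescence gauges trophozoite survival. Cells (100/well) receive compound and incubate anaerobically for 48 hrs at 37 deg C; detection reagent follows for 15-30 min at room temperature.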
gsp agonist – agonists of gsp mutant (McCune-Albright syndrome); 0.13% of 340,000 active; gsp mutant cells, cAMP HTRF, 30 min; Potency, µM (top dose mostly 76.9 µM), without a hit: at the highest dose activation (cAMP increase), hits mostly activators; active means well fitted activation curve with a large enough effect; inconclusive means small, poorly fitted or top-dose-only effect, or another doubt; inactive means no such curve, though single readings can be large or run the other way; cell line not stated here;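 further: phosphodiesterase inhibitor Ro 20-1724 added with compounds to block cAMP breakdown; potency means the concentration at half of the fitted maximal effect; nearly all actives have a fitted effect of over 60% in size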
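Cells stably selected in G418 were plated at 2000/well, grown 16-24 hr, then given compounds in DMSO with the PDE inhibitor […] (300 uM solution added) for 30 min at 37C; cAMP was read by HTRF.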
* hit, by the source's call; ! = not active in a repeat; [ ] = dose if it differs, or a comment.

Screening CCOC(=O)N1CCN(S(=O)(=O)c2c(C)nc3scc(C)n3c2=O)CC1 returned RXFP1 antag 18, gsp antagonist -24%, RXFP1 agonist 14µM*, Giardia kill 10 and gsp agonist inconclusive.
O=C(O)c1cc(O)c2c(c1)[C@H]([C@H]1c3cc(C(=O)O)cc(O)c3C(=O)c3c(O[C@@H]4OC(CO)C(O)C(O)C4O)cccc31)c1cccc(O[C@@H]3OC(CO)C(O)C(O)C3O)c1C2=O (stereo not given in full) was read as Coupling enz -39*.
For O=C(O)CCCC[P+](c1ccccc1)(c1ccccc1)c1ccccc1 the results were RXFP1 antag 4.
Screening COc1ccc(-c2cc(=O)[nH]c(=S)[nH]2)cc1 returned Coupling enz 5, RXFP1 antag -6, gsp antagonist 0%, RXFP1 agonist 4%, Giardia kill -5 and gsp agonist 10µM*.
For COCCCNC(=O)CSc1nc2cc3c(cc2c(=O)n1CCCCCC(=O)NCc1ccc(OC)cc1)OCO3 the results were RXFP1 antag -26 and RXFP1 agonist -1%.
Screening Cc1nnnn1/C(=C\c1ccccc1)C(=O)OCC(=O)Nc1cccc(S(=O)(=O)N(C)C)c1 returned RXFP1 antag inconclusive, gsp antagonist inconclusive, RXFP1 agonist -1%, Giardia kill 1 and gsp agonist 34%.
`COC(=O)N[C@@H](c1ccc(Br)cc1)C(C(=O)OC)C(=O)OC` gave Coupling enz 2.
For CCC(C)C(=O)Nc1ccc([N+](=O)[O-])cc1OC (stereo not given) the results were Coupling enz 1, RXFP1 antag 10, gsp antagonist -4%, RXFP1 agonist 2%, Giardia kill -10 and gsp agonist -24%.
Screening O=[N+]([O-])c1ccc(O)c(C=Nc2cccc3ccccc23)c1 returned Coupling enz -10, RXFP1 antag -96*, gsp antagonist 2%, RXFP1 agonist 1%, Giardia kill 1 and gsp agonist -22%.
Screening CCOc1cc(NC2CS(=O)(=O)CC2O)c(OCC)cc1NC(=O)c1ccccc1 (stereo not given) returned Coupling enz -41*, RXFP1 antag 3, gsp antagonist -21%, RXFP1 agonist 2%, Giardia kill 23 and gsp agonist -29%.
For O=c1[nH]nc(-c2ccc(F)cc2)cc1Cc1ccccc1 the results were Coupling enz 2, RXFP1 antag -3, gsp antagonist 12%, RXFP1 agonist 2%, Giardia kill -8 and gsp agonist 2%.
O=C(NCCCO)c1ccc2nc(-c3ccco3)c(-c3ccco3)nc2c1 was read as Coupling enz -29, RXFP1 antag 17, gsp antagonist -7%, RXFP1 agonist 15%, Giardia kill 3 and gsp agonist 14%.
Screening O=C(N/N=C/c1ccc(F)cc1)c1ccc(Br)cc1 returned Coupling enz -1, RXFP1 antag -11, gsp antagonist 4%, RXFP1 agonist 2%, Giardia kill -10 and gsp agonist 40µM*.
For CCN(c1ccccc1)c1nc(=O)c2cccnc2s1 the results were Coupling enz 2, RXFP1 antag -4, gsp antagonist -26%, RXFP1 agonist 8%, Giardia kill -25 and gsp agonist 27%.
`CN1CCCC(CC2Oc3ccccc3Sc3ccccc32)C1` (stereo not given) gave Coupling enz 0, RXFP1 antag -81*, gsp antagonist 23%, RXFP1 agonist -1%, Giardia kill 5 and gsp agonist -14%[15.4 µM].
O=C1/C(=C/c2cccs2)SC(=S)N1N1CCOCC1 was read as Coupling enz 1, RXFP1 antag -96*, gsp antagonist -5%, RXFP1 agonist 0%, Giardia kill -14 and gsp agonist 3%.
O=C1C=CC2=C3c4cc(O)c(O)cc4CC3(O)COC2=C1O (stereo not given) was read as Coupling enz -38*!, gsp antagonist -9% and Giardia kill 3.
Screening COc1ccc(-n2c(=O)c3ccc(C(=O)NCc4ccc(C)cc4)cc3n(CC(=O)Nc3cccc(F)c3)c2=O)cc1 returned RXFP1 agonist 32µM*.
Screening C[C@H]1CN([C@@H](C)CO)C(=O)c2cc(Br)cnc2O[C@H]1CN(C)C(=O)c1cccnc1 returned RXFP1 antag 10 and gsp agonist 32µM*.
For CN(CCCN(Cc1ccc(Cl)cc1)c1ccc(Br)cn1)C(=S)NCCCc1cnc[nH]1 the results were Giardia kill -6.
Screening CO[C@@H]1COC(=O)[C@@H](C)COC(=O)[C@@H](C)NC(=O)C/C=C\[C@@H]1C returned Coupling enz 5.
For O=C(C=Cc1ccccn1)c1ccccc1 the results were RXFP1 antag -65*, gsp antagonist 14%, Giardia kill -25 and gsp agonist -17%.
Cc1ccc(NC(=O)CSc2nnc(Cc3cccn3C)n2-c2ccc(F)cc2)c(C)c1 was read as Coupling enz -1, RXFP1 antag -18, gsp antagonist 50µM*, RXFP1 agonist 1%, Giardia kill 3 and gsp agonist 13%.
CCCCCCN1C=CC(=C2C(=O)c3ccccc3C2=O)C=C1 was read as Coupling enz 0, RXFP1 antag 3, gsp antagonist -2%, RXFP1 agonist 0%, Giardia kill inconclusive and gsp agonist -1%.
Screening CC(C)OC(=O)C(C(=O)OC(C)C)=C1SC=CS1 returned RXFP1 antag 7.
Screening COc1cccc(C(=O)C2CCCN(C(=O)CCc3scnc3C)C2)c1 (stereo not given) returned Coupling enz 1, RXFP1 antag -1, gsp antagonist -7%, RXFP1 agonist -1%, Giardia kill -9 and gsp agonist 12%[15.4 µM].
For CCn1c(=O)c(NC(=O)c2ccccc2)c2n(c1=S)CCCCC2 the results were Coupling enz -35*, RXFP1 antag 9, gsp antagonist 1%, RXFP1 agonist -1%, Giardia kill -8 and gsp agonist -41%.
Screening CC(C)c1ccc(NC(=O)c2ccc3c(c2)C(=O)N(Cc2cccnc2)C3=O)cc1 returned Coupling enz -1, RXFP1 antag -12, gsp antagonist 35µM*, RXFP1 agonist -1%, Giardia kill -12 and gsp agonist inconclusive.
Cc1ccc(C(=O)C2=C(O)C(=O)N(CCCn3ccnc3)C2c2ccc(OC(C)C)cc2)o1 (stereo not given) was read as Coupling enz 0, RXFP1 antag 20, gsp antagonist 23%, RXFP1 agonist 16µM*, Giardia kill 7 and gsp agonist inconclusive.
